{"source": "PubChem BioAssay AID588391", "about": "(Broad Institute, 2011)", "note": "Out of some 350,000 compounds screened, about 180 (0.051%) were called active.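 Rule for the calls: active = mean inhibition across replicates of 30% or more, whatever share of single replicates reach that level; inconclusive = mean inhibition below 30% while every single replicate reaches 30%; inactive = the rest.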 Many of the other results were omitted from the sample, so actives are more common in it than they were."}
{"biological_target": "Protein disulfide-isomerase (Homo sapiens) (UniProt P07237)", "sequence (P07237 whole entry, looked up)": "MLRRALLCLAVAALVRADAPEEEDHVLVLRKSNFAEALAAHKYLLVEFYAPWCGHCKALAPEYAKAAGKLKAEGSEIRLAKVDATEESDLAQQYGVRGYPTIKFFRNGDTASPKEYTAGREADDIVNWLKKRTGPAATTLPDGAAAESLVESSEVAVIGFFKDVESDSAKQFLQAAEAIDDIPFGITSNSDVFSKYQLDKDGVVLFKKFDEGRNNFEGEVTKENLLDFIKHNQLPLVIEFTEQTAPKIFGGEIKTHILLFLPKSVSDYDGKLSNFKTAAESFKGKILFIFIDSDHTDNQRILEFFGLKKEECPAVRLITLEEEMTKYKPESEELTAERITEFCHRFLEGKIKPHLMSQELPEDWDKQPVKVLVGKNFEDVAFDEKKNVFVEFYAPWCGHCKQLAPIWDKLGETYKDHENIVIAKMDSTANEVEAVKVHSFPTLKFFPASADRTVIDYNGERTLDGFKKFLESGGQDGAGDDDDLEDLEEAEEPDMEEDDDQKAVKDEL", "assay": "blockers of PDI-driven insulin aggregation – biochemical, turbidity, single point, plate reader, primary screen (AID 588391);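 note: absorbance from insulin aggregation driven by PDI reduction with DTT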", "details": "A650, 90 min, at 10 µM, active compounds read high"}
{"smiles": "CCOC(=O)C1CCN(Cc2c(C(=O)N3CCOCC3)nc3c(C)cccn23)CC1", "inhibition": "-7.14% (inactive)"}
{"smiles": "Cc1nc2c(OCc3cccc(Cl)c3)cccn2c1N(C)CC1CC1", "inhibition": "4.97% (inactive)"}
{"smiles": "Cc1ccc(Sc2ccc(NC(=O)c3ccc(F)cc3)cc2C#N)cc1", "inhibition": "1.62% (inactive)"}
{"smiles": "O=C(CCc1ccc(O)cc1)NN=Cc1cc(Br)ccc1O", "inhibition": "44.5% (active)"}
{"smiles": "CCC(=O)N1CCC(C)(C(=O)Nc2cc(OC)c(OC)c(OC)c2)C1", "note": "(centres undefined)", "inhibition": "-1.21% (inactive)"}
{"smiles": "CC1(Oc2ccc(Cl)cc2)CCN(Cc2csc3ccccc23)C1", "note": "(centres undefined)", "inhibition": "-0.538% (inactive)"}
{"smiles": "COc1cccc(NC(=O)C2(C)CCN2Cc2ccccc2Cl)c1", "note": "(centres undefined)", "inhibition": "2.3% (inactive)"}
{"smiles": "CCCOc1ccc(F)cc1-c1cc(C(=O)NCc2ccc(F)cc2)[nH]n1", "inhibition": "-0.369% (inactive)"}
{"smiles": "CNc1cnc(-c2cc(OC)c(OC)c(OC)c2)cn1", "inhibition": "-1.94% (inactive)"}
{"smiles": "O=C1N=C(N2CCc3ccccc3C2)S/C1=C\\c1ccc(O)cc1", "inhibition": "-5.75% (inactive)"}
{"smiles": "COc1ccc(S(=O)(=O)NC(=O)C2(C)CCN2C(=O)c2ccccc2CCc2ccccc2)cc1", "note": "(centres undefined)", "inhibition": "-21.5% (inactive)"}
{"smiles": "COc1ccc(CNC(=O)c2ccc(-c3cccnc3)c3ccoc23)cc1OC", "inhibition": "-14.5% (inactive)"}
{"smiles": "Cc1cccn2c(CN(C)C3CCCc4ccccc43)c(C(=O)N3CCOCC3)nc12", "note": "(centres undefined)", "inhibition": "36.6% (active)"}
{"smiles": "Cc1nc2c(OCC(=O)C(C)(C)C)cccn2c1N(C)Cc1cccs1", "inhibition": "-1.4% (inactive)"}
{"smiles": "NC(c1csc(NC(=O)Nc2cccc(C(F)(F)F)c2)n1)C1CCCCC1", "note": "(centres undefined)", "inhibition": "0.691% (inactive)"}
{"smiles": "Cc1nc2c(OCc3ccc(Cl)cc3Cl)cccn2c1N(C)CC1CC1", "inhibition": "-3.07% (inactive)"}
{"smiles": "CN(C)C(=O)c1cccc(-c2cnc3sc(NCc4ccc5c(c4)OCO5)nn23)c1", "inhibition": "9.47% (inactive)"}
{"smiles": "CC(=O)Nc1cccc(-c2cc(NC=O)c3ncc(-c4ccc(F)c(Cl)c4)n3c2)c1", "inhibition": "-0.607% (inactive)"}
{"smiles": "Cc1cc(C)n2nc(SCC(N)=O)nc2n1", "inhibition": "-1.27% (inactive)"}
{"smiles": "CN(C)c1ccc(/C=C/C(=O)c2ccc(O)cc2)cc1[N+](=O)[O-]", "inhibition": "62.9% (active)"}
{"smiles": "CC1(C(=O)NCc2ccc3c(c2)OCO3)CCN1C(=O)Cc1cccs1", "note": "(centres undefined)", "inhibition": "-7.14% (inactive)"}
{"smiles": "Cc1nc2c(OCc3ccc(Cl)cc3)cccn2c1N(C)Cc1cccs1", "inhibition": "-1.78% (inactive)"}
{"smiles": "CC(=O)c1cccc(-c2cnc3c(NC=O)cc(-c4ccccc4Oc4ccccc4)cn23)c1", "inhibition": "-15.6% (inactive)"}
{"smiles": "CCCS(=O)(=O)NC(=O)C1(C)CCCN(C(=O)c2cccs2)C1", "note": "(centres undefined)", "inhibition": "5.08% (inactive)"}
{"smiles": "COc1ccc(-c2coc3c(C(=O)NC(C)C)cccc23)c(C)c1", "inhibition": "-1.08% (inactive)"}
{"smiles": "O=C(NCc1cccnc1)c1cc(C2CCCCN2C(=O)CCc2ccccc2)on1", "note": "(centres undefined)", "inhibition": "3.32% (inactive)"}
{"smiles": "CCc1nc2c(OCc3ccc(Cl)cc3Cl)cccn2c1N(C)C(=O)C(C)C", "inhibition": "1.84% (inactive)"}
{"smiles": "COc1ccc(-c2cc3nc(NCCOc4ccccc4)ccn3n2)cc1", "inhibition": "8.41% (inactive)"}
{"smiles": "CC(=O)Nc1cccc(-c2cc3nc(NCc4cccnc4)n(C)c(=O)c3s2)c1", "inhibition": "-1.23% (inactive)"}
{"smiles": "Cc1ccc(NS(=O)(=O)c2cc3c(cc2Br)NC(=O)CO3)cc1C", "inhibition": "-4.51% (inactive)"}
{"smiles": "NC1=NC(=O)S/C1=C\\c1ccc(O)cc1", "inhibition": "43.5% (active)"}
{"smiles": "CCOC(=O)c1[nH]c2ccc(OC)cc2c1NC(=O)N1CCOCC1", "inhibition": "-4.02% (inactive)"}
{"smiles": "CCCNC(=O)C1(C)CCN(Cc2ccc(Cl)c(Cl)c2)C1", "note": "(centres undefined)", "inhibition": "-7.24% (inactive)"}
{"smiles": "NC(Cc1ccc(F)cc1)c1csc(Nc2nncc3ccccc23)n1", "note": "(centres undefined)", "inhibition": "-3.01% (inactive)"}
